PME-1 primary: PME-1 (human) inhibition | 320,000 tested, 0.53% active | inhibition, % at 5.9 µM | Q9Y570 | recombinant PME-1, FP-Rh probe fluorescence polarization;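 active = inhibition above the campaign mean of all compounds plus 3 SD, cut at about 26% in these data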;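 note: competitive labeling of PME-1 active site by serine hydrolase directed probe; 0% = PME-1 with DMSO and 100% = wells lacking PME-1 enzyme; inhibitors block probe labeling so polarization falls and inhibition rises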
GSTO1 counter: GSTO1 inhibition, counter-screen for RBBP9 inhibitors; 300,000 tested, 1.1% active; inhibition, % at 5.96 µM; recombinant GSTO1, activity-based probe fluorescence polarization;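 active = inhibition above the campaign mean inhibition plus 3 SD, cut at about 35% in these data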;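 note: 0% = GSTO1-1 with DMSO and 100% = wells lacking GSTO1-1 enzyme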
LYPLA1 inh: blocks human lysophospholipase 1, a PME1 counter-screen; O75608; recombinant LYPLA1, FP-Rh probe fluorescence polarization; inhibition, % at 5.9 µM; 320,000 tested, 0.16% active;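 active = inhibition above the mean of all tested compounds plus 3 SD, set per campaign, cut at about 14% in these data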;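 note: inhibitors block serine hydrolase probe labeling of LYPLA1 so polarization falls; 0% = enzyme with DMSO and 100% = wells lacking LYPLA1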
Target sequence (O75608 whole entry, looked up): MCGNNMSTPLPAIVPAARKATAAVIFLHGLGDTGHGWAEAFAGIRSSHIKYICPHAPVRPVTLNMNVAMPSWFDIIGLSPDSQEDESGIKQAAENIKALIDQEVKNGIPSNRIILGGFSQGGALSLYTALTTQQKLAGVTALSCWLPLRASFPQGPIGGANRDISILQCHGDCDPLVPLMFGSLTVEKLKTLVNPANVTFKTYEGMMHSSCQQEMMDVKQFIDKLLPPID
PAD4 FP inh: PAD4 (human) enzyme inhibition | Q9UM07 | recombinant PAD4, RCA probe fluorescence polarization | inhibition, % at 6.36 µM | 330,000 tested, 0.41% active | AID 485272;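 active = percent inhibition above a cutoff equal to the mean of all tested compounds plus 3 SD, cut at about 15% in these data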;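 note: 0% = PAD4 with RCA probe and DMSO and 100% = probe without PAD4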
Fam108B counter: Fam108B inhibition, counter-screen for RBBP9 inhibitors; recombinant Fam108B, FP-Rh probe fluorescence polarization; inhibition, % at 9.51 µM; 300,000 tested, 0.33% active;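 active = inhibition above the screen mean inhibition plus 3 SD, computed separately per campaign, cut at about 18% in these data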;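 note: inhibitors lower polarization as less probe binds the enzyme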
LYPLA2 inh: LYPLA2 (human) inhibition in PME1 counter-screen | recombinant LYPLA2, FP-Rh probe fluorescence polarization | inhibition, % at 5.9 µM | 320,000 tested, 0.38% active;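 active = inhibition above the screen-wide mean plus 3 SD, limit set per campaign, cut at about 26% in these data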;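 note: 0% = LYPLA2 with DMSO and 100% = wells lacking LYPLA2 enzyme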
Target sequence (O95372 whole entry, looked up): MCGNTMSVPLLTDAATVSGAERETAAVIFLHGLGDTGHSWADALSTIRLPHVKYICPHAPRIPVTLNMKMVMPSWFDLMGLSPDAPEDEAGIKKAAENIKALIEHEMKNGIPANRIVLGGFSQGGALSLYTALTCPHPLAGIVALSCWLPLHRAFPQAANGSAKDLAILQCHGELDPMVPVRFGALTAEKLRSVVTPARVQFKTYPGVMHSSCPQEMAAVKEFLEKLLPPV
LYPLA2 confirm: counter-screen for PME1 inhibitors: confirmation of human LYPLA2 inhibitors. shares compounds with LYPLA2 inh. recombinant LYPLA2, FP-Rh probe fluorescence polarization. inhibition, % at 5.9 µM. 1,100 tested, 72% active;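 active = mean inhibition across replicates above the hit cutoff set in the primary screen, cut at about 26% in these data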;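 note: blocked labeling of the enzyme by serine hydrolase FP-Rh probe lowers polarization; 0% = enzyme with DMSO and 100% = wells lacking LYPLA2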
LYPLA2 ABPP: LYPLA2 (human) inhibition, late stage results | 150 tested, 30% active | shares compounds with LYPLA2 inh | rhLYPLA2 in mouse brain proteome, gel ABPP FP-Rh | AID 652029 | inhibition, % at 20 µM;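 active = inhibition of LYPLA2 enzyme probe labeling above about 50%, limit read from the data; inactive = inhibition below that limit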;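 note: loss of FP-Rh probe labeling of the LYPLA2 gel band measured as band density; 0% = DMSO only control band and 100% = blank gel background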
* = called active by the depositor; x = not tested or not shown. A selection: hits, their analogues and other compounds. The true share with any hit is near 1.8%.

SMILES	PME-1 primary	GSTO1 counter	LYPLA1 inh	PAD4 FP inh	Fam108B counter	LYPLA2 inh	LYPLA2 confirm	others
Cc1ccc(-n2cc(-c3ccccc3)c3c(N4CCN(C)CC4)ncnc32)cc1	3	-2	6	1	4	30*	20
CC1(C)Cc2c(sc3nnn(CC(=O)Nc4ccccc4)c(=O)c23)CO1	0	2	-1	4	-1	28*	36*
CC(=O)c1ccc(N2CCN(C(=O)Nc3ccc(Cl)cc3)CC2)cc1	-5	-4	14	-8	4	27*	18
CNC(=S)Nc1ccc(N2CCN(c3ccc(C(F)(F)F)cn3)CC2)nc1	2	-6	8	-3	1	54*	65*	LYPLA2 ABPP=19
O=C(CCc1nc2ccccc2c(=O)[nH]1)OCCOc1ccc(Cl)cc1	0	-1	0	0	1	-2	x
CCOc1ccc(C(=O)Cn2cnc3ccccc3c2=O)cc1	-6	6	3	-4	-1	34*	23
Oc1ccc2ccccc2c1N=Nc1ccc(F)cc1	-69	-53	5	-3	-22	29*	-123
CSc1ccc(C=NNc2ccc(S(=O)(=O)Nc3ccccc3C(=O)O)cc2[N+](=O)[O-])cc1	x	x	x	-6	x	x	x
O=C(COC(=O)c1ccccc1Cc1ccccc1)NC1CCS(=O)(=O)C1 (stereo not drawn)	1	-7	1	1	-4	-1	x
O=C(c1ccc(Cl)cc1)N1CCC(O)(CSc2ccc(Cl)cc2)CC1	-4	12	2	4	-1	33*	29*
CCC(C)NC(=O)c1cc(Sc2nnc(C)s2)nc2ccccc12 (stereo not drawn)	1	2	-2	8	-1	6	x
COc1cccc(OCC(O)CN2CCC(CN3C(=O)c4cccc5cccc(c45)C3=O)CC2)c1 (stereo not drawn)	-3	1	9	-2	-1	39*	51*	LYPLA2 ABPP=12
CCC(C)C1Nc2ccc(C(=O)NCCc3ccc(OC)c(OC)c3)cc2NC1=O (stereo not drawn)	-3	5	-3	1	6	-2	x
CN(Cc1nc(-c2ccc(Cl)cc2)no1)C(=O)c1ccc2c(c1)OCO2	4	4	13	-1	1	34*	34*
COc1ccc2ccccc2c1/C=N/NC(=S)Nc1cc(S(=O)(=O)N2CCOCC2)ccc1N1CCOCC1	-3	-9	-4	3	-4	-12	x
CC(=O)c1c(C)[nH]c(C(=O)OCC(=O)c2c[nH]c3ccccc23)c1C	-9	x	-6	-5	x	-1	x
COc1cccc(OCC(O)CN2CCN(CCN3C(=O)c4cccc5cccc(c45)C3=O)CC2)c1 (stereo not drawn)	0	8	3	0	1	32*	34*
O=C(CCC1CCCC1)Nc1cc(C(F)(F)F)ccc1N1CCOCC1	1	12	4	-1	-3	10	x
O=C(c1ccc(N2CCCC2=O)cc1)N1CCN(c2ccc(Cl)cc2)CC1	2	3	0	-5	-3	53*	55*	LYPLA2 ABPP=40
CCCOc1ccc(-c2c(=O)n(O)c3ccccc3[n+]2[O-])cc1	-8	18	8	-4	-1	50*	20
CN(Cc1nc(-c2ccncc2)no1)S(=O)(=O)c1ccc(Cl)cc1	-1	-2	2	0	2	28*	30*
COc1ccc(NC(=O)CN(C)C(=O)c2cc3c(s2)CCCCC3)cc1	1	-3	0	3	1	6	x
CS(=O)(=O)Nc1ccc(N2CCN(c3ccc(C(F)(F)F)cn3)CC2)nc1	2	-2	8	-2	3	84*	83*	LYPLA2 ABPP=72*
Cc1ccc(NC(=O)Cn2c([N+](=O)[O-])cnc2C)cc1	-9	0	-2	3	2	12	x
O=C(O)CN1C(=O)/C(=C\c2cc(Br)ccc2OCc2ccc([N+](=O)[O-])cc2)SC1=S	15	-2	2	-5	13	62*	64*
